From PubChem BioAssay
Most compounds without a hit are left out; they make up all but 6% or so of the library.
D1 antag: human D1 dopamine receptor antagonism; P21728; HEK293 TREx D1 cells, calcium flux, dopamine EC80; stronger effect = lower value; activity change, negative = inhibition, % at 10 µM; 3.2% of 360,000 active; AID 504652; in the data active means activity change below about -30%; further: on the % scale 0 is the no-effect control and ±100 the full control effect
Target sequence (P21728 whole entry, looked up): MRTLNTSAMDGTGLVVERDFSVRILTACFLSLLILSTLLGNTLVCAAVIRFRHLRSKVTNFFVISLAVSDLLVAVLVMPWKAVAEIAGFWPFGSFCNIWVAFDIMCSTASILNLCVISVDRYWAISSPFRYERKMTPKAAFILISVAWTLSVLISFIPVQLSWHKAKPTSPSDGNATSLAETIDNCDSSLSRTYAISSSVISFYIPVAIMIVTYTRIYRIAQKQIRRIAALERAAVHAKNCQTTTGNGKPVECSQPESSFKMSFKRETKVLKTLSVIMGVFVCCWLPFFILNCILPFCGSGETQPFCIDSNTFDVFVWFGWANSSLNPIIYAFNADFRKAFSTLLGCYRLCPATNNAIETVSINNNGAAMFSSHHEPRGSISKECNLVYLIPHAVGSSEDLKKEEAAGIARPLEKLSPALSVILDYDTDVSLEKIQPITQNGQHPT
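Antagonism measured as reduced calcium response to an EC80 dopamine addition following 180 s compound pre-read; cells were inducible HEK293 Trex D1 plated overnight at 30 C, read kinetically at 1 cycle/sec.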
D1 potentiator: human D1 dopamine receptor positive modulation; 0.036% of 360,000 active; P21728; HEK293 TREx D1 cells, calcium flux, dopamine EC20 potentiation; potentiation, % at 10 µM; AID 504651; in the data active means potentiation above about 30%; further: 0% is about no effect
D1 agonist: agonists of human D1 dopamine receptor. AID 504660. 1% of 360,000 active. activation, % at 2 µM. HEK293 T-REx D1 cells, calcium flux, agonist mode; in the data active means activation above about 30%; further: 0% is about no effect
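Tetracycline-induced HEK293 TREx D1 cells, force-coupled to calcium signalling, were dye-loaded with a no-wash calcium kit. Compound was pin-added after a 10 s baseline. Fluorescence was read kinetically at 1 cycle/s for 180 s, with calcium rises flagged as agonism.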
DRD3 antagonist: D3 dopamine receptor (human) antagonism; D3R cells, DiscoveRx beta-arrestin luminescence, antagonist mode; stronger effect = lower value; max response, negative = inhibition, %; 2.5% of 360,000 active; in the data active means max response below about -50%; further: on the % scale 0 is the no-effect control and ±100 the full control effect
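Cells plated overnight at 1500 cells/well, then exposed to library compounds with dopamine controls for 90 minutes at 37 degrees C. DiscoveRx reagent added for 30–60 minutes at room temperature; luminescence read, quantitative HTS format.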
DRD3 agonist: agonists of human D3 dopamine receptor; P35462; D3R DiscoveRx beta-arrestin cells, luminescence, 90 min; max activation, %; 0.58% of 410,000 active; in the data active means max activation above about 30%; further: 0% is about no effect
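Agonist-mode cell screen: cells plated at 1500/well and incubated overnight at 37 °C, then exposed to library compounds for 90 min at 37 °C. Detection reagent was added for 30–60 min at room temperature, and luminescence was read.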
* = called active by the depositor.

How did CCCN1C(=O)C(=O)c2cc(Cl)ccc21 do in these assays?
DRD3 antagonist: -73.7*; DRD3 agonist: -34.8

Results for Cc1cccc(-n2ncc(C(=O)NCc3ccccn3)c2C2CCN(C(=O)OC(C)(C)C)CC2)c1 ?
D1 antag: 3.8; D1 potentiator: -1.2; D1 agonist: 1.5; DRD3 agonist: 2.6

Results for O=C(C1CC(c2ccccc2O)=NO1)N1CCc2ccccc2C1 (centres undefined) ?
D1 antag: 3.2; D1 potentiator: 3.4; D1 agonist: 1.9; DRD3 antagonist: -94.8*; DRD3 agonist: -1.9

What do the screens show for `Nn1c(SCc2cccc(F)c2)nnc1-c1cccnc1`?
D1 antag: -31.4*; D1 potentiator: -4.7; D1 agonist: 1.6; DRD3 antagonist: 13.5; DRD3 agonist: -8.5

What do the screens show for `Cc1cccc(C)c1NC1=NC2(CCCCC2)N=C(N)N1`?
D1 antag: -3.4; D1 potentiator: 0.6; D1 agonist: 1.6; DRD3 antagonist: 22.1; DRD3 agonist: -1.1

Results for C/C(=N\NC(=O)c1cc(Br)ccc1O)c1ccccn1 ?
D1 antag: 4.2; D1 potentiator: -0.8; D1 agonist: 11.9; DRD3 antagonist: 4.0; DRD3 agonist: 3.7

How did CN1CCN(C(c2ccc(C(F)(F)F)cc2)c2cc(Cl)c3cccnc3c2O)CC1 (centres undefined) do in these assays?
D1 antag: -4.4; D1 potentiator: 9.2; D1 agonist: 14.2

How did Cc1cccc(-n2nc3c(c2NC(=O)c2ccco2)CS(=O)(=O)C3)c1C do in these assays?
D1 antag: -41.0*; D1 potentiator: -15.2; D1 agonist: 5.1; DRD3 antagonist: 2.6; DRD3 agonist: 1.2

Results for COc1cc(-c2noc(-c3ccc(NCc4cccnc4)c([N+](=O)[O-])c3)n2)cc(OC)c1OC ?
D1 antag: -18.5; D1 potentiator: -4.0; D1 agonist: 15.2; DRD3 agonist: 5.8

How did CC(C)C(=O)Nc1ccc(NC(=O)c2ccc([N+](=O)[O-])cc2Cl)cc1 do in these assays?
D1 antag: -59.4*; D1 potentiator: -3.5; D1 agonist: 3.3; DRD3 antagonist: -22.8; DRD3 agonist: -2.2

What do the screens show for `COc1cccc(NC(=O)CSc2nnc(-c3cccs3)o2)c1`?
D1 antag: 8.2; D1 potentiator: 4.8; D1 agonist: 2.5; DRD3 agonist: 6.7

How did Cc1c(/C=N\NC(=O)C2COc3ccc(C(C)(C)C)cc3O2)c2ccccc2n1C (centres undefined) do in these assays?
D1 antag: -85.7*; D1 potentiator: -11.8; D1 agonist: -1.2; DRD3 antagonist: 19.4; DRD3 agonist: 58.5*

Results for COc1ccc(-c2sc3ccc(OC)cc3c2C#Cc2cncn2C)cc1 ?
DRD3 antagonist: 120.0; DRD3 agonist: 34.3*

Results for COc1cc(NC(=O)C2CCCN(S(=O)(=O)c3cn(C)cn3)C2)cc(OC)c1 (centres undefined) ?
D1 antag: 2.8; D1 potentiator: 0.3; D1 agonist: -1.7; DRD3 agonist: 3.5

How did CN(Cc1ccc(C(F)(F)F)cc1)C(=O)c1ccc(Oc2ccccc2)cc1 do in these assays?
D1 antag: -16.2; D1 potentiator: -4.2; D1 agonist: 11.1; DRD3 antagonist: 2.1; DRD3 agonist: 4.5

What do the screens show for `O=C(c1ccc2c(c1)N(Cc1ccccc1)C(=O)c1ccccc1S2(=O)=O)N1CCN(Cc2ccccc2)CC1`?
D1 antag: -0.4; D1 potentiator: -0.1; D1 agonist: 1.2; DRD3 agonist: -6.6

Results for COc1ccc(C(C(=O)NCC2CCCO2)N(C(=O)Cn2nnc3ccccc32)c2ccc(NC(C)=O)cc2)c(OC)c1 (centres undefined) ?
D1 antag: -67.1*; D1 potentiator: -7.2; D1 agonist: 18.1; DRD3 antagonist: 16.8; DRD3 agonist: 2.5

How did CCOc1cccc(OCCNC2CCCC2)c1 do in these assays?
D1 antag: 14.0; D1 potentiator: -1.0; D1 agonist: 0.6; DRD3 antagonist: inconclusive; DRD3 agonist: -14.7

Results for CC(Nc1ccc(-c2nc(-c3ccncc3)no2)cc1[N+](=O)[O-])c1ccccc1 (centres undefined) ?
D1 antag: 27.3; D1 potentiator: -1.9; D1 agonist: 5.2; DRD3 agonist: -17.4

What do the screens show for `CCN(CC)C(=O)Cn1cc(C(=O)C(=O)NCCCN2CCOCC2)c2ccccc21`?
D1 antag: -34.1*; D1 potentiator: 0.2; D1 agonist: 1.8; DRD3 antagonist: -13.2; DRD3 agonist: -2.1

Results for Cc1cccc(NC(=O)[C@H](NC(=O)[C@@H]2Cc3ccccc3CN2)c2ccccc2)c1 ?
D1 antag: -2.3; D1 potentiator: 2.9; D1 agonist: 6.3; DRD3 antagonist: -88.9*; DRD3 agonist: -19.7

What do the screens show for `COc1ccc(C(C(=O)Nc2ccc(C(C)C)cc2)N(C)C(=O)Cc2cccs2)cc1` (centres undefined)?
D1 antag: -0.1; D1 potentiator: 5.1; D1 agonist: 25.3; DRD3 agonist: -12.3

Results for Cc1cc(C)n(-c2nc(NCCCN(C)C)c3c4c(sc3n2)CCCC4)n1 ?
D1 antag: -24.1; D1 potentiator: -8.6; D1 agonist: 10.0; DRD3 antagonist: -9.3; DRD3 agonist: -8.5

What do the screens show for `N#CC(C#N)=C1C=C2C=C(N3CCOCC3)CCC2CC1` (centres undefined)?
D1 antag: 10.1; D1 potentiator: 17.1; D1 agonist: 521.5*; DRD3 antagonist: 8.3; DRD3 agonist: 3.6

Results for CCc1ccc(OCCCC(=O)NCc2ccco2)cc1 ?
D1 antag: -7.3; D1 potentiator: -4.0; D1 agonist: -1.1; DRD3 antagonist: -6.9; DRD3 agonist: 3.4

What do the screens show for `O=C(NCCCN1CCN(CCCNC(=O)c2ccccc2F)CC1)c1ccccc1F`?
D1 antag: -20.1; D1 potentiator: -3.1; D1 agonist: 1.6; DRD3 antagonist: -51.3*; DRD3 agonist: -1.7

What do the screens show for `CC(C)C(=O)N1CCC1(C)C(=O)NS(=O)(=O)c1cccs1` (centres undefined)?
DRD3 antagonist: -63.3*; DRD3 agonist: -8.6

Results for Cc1ccsc1/C=N\NC(=O)c1cc(C(C)(C)C)[nH]n1 ?
D1 antag: -38.7*; D1 potentiator: -7.5; D1 agonist: 0.5; DRD3 antagonist: -67.2*; DRD3 agonist: -15.6

Results for Cc1ccc(C(C)C)c(OCC(=O)N2CCC(c3nc4ccccc4o3)CC2)c1 ?
D1 antag: -5.2; D1 potentiator: -0.1; D1 agonist: 19.0; DRD3 agonist: -2.5

How did CCOc1ccc(OCc2ccc(C(=O)N(CC)CC)cc2)cc1 do in these assays?
D1 antag: -42.1*; D1 potentiator: -6.3; D1 agonist: 16.0; DRD3 antagonist: -3.7; DRD3 agonist: 2.9
